# ChEMBL document CHEMBL4513216, “Probing the Open Global Health Chemical Diversity Library for Multistage-Active Starting Points for Next-Generation Antimalarials” (ACS Infect Dis, 2020)
# Out of some 69,000 compounds screened, about 8,600 (12%) showed an effect of 50% or more. Shown is part of a subset that was picked to be rich in strong results.
# Tested on: Plasmodium berghei
# Experiment: Screen against P. berghei liver stage (PbLuc), transformed with Luciferase, at 10uM
# Assay type: functional, HepG2
# Details: tested at 10 uM
row,Structure (SMILES),INHIBITION [%]
1,OC(COCc1ccco1)CN1CCc2c(ncn2C2CC2)C1 (stereo not drawn),-58.7
2,Cc1cc(N2CCCN(C(=O)Cc3csc(C)n3)CC2)ccn1,-13.2
3,CN1CCCC(c2cccc(CCC(N)=O)n2)C1 (stereo not drawn),-4.51
4,O=C1O[C@@H]2CN(Cc3cc4ccccc4s3)C[C@@H]2N1Cc1ccccn1,36.5
5,CC(=O)N(C)Cc1ccccc1NC(=O)c1cnn(C)c1C,-18.7
6,Cc1cc(CN2CC[C@H]3C[C@H](c4nccs4)O[C@@H]3C2)no1,25
7,COCCN(C)C[C@@H]1CN(Cc2ccnc3ccccc23)C[C@@H]1CO,17.5
8,O=C(NCCc1cccs1)[C@]12COC[C@H]1CN(Cc1ccncc1)C2,54.8
9,Cc1ccc(CN2CCCn3nnc(COCCN(C)C)c3C2)s1,54.8
10,CN(C)c1ncccc1CNS(=O)(=O)c1ccccc1F,34.7
11,CC(=O)N1CCCC2(CCN(Cc3ccc(Cl)c(F)c3)C2)C1 (stereo not drawn),13.7
12,CC(O)CNCc1ccccc1C(F)(F)F (stereo not drawn),37.7
13,CCOC(=O)N1CCN(C(=O)c2ccc3ccn(C)c3c2)CC1,38.5
14,CCc1[nH]ncc1C(=O)N1CCCN(Cc2nccn2C(C)C)CC1,-33.8
15,CC(O)CC(C)(C)CNS(=O)(=O)c1cccc(Cl)c1C#N (stereo not drawn),53.5
16,Cc1ccc(NC2CCN(C(=O)COc3cccnc3)CC2)nn1,44.6
17,COCCC(=O)N1CCC2(CN(Cc3cccc(F)c3)C2)C1,4.27
18,CCn1cnnc1CCNCc1c[nH]nc1-c1ccc(F)cc1,-5.94
19,CC(C)(C)CC(=O)NCC(=O)Nc1ccn(Cc2ccncc2)n1,-12.4
20,COc1cccc(CNC(=O)c2nc3c(s2)CCN(C(C)=O)CC3)c1,10.1
21,CN1CCCC1c1cccc(Cc2ccc(F)cc2)n1 (stereo not drawn),100
22,O=C(CN1CCCC1)N1CCCC(CNS(=O)(=O)Cc2ccccc2)C1 (stereo not drawn),51.3

row,Structure (SMILES),INHIBITION [%]
1,O=C1CC(c2ccc(C(F)(F)F)cc2)c2snc(C(=O)O)c2N1 (stereo not drawn),42.4
2,O=C(CCN1CCCC(CO)(CC2CC2)C1)NC1CCCCC1 (stereo not drawn),34.5
3,Cc1nc(C)n(C2CCCN(C(=O)CCOc3cccc(F)c3)C2)n1 (stereo not drawn),33.3
4,CN(C)c1ccc(C(=O)N2CCCC(n3cncn3)C2)nn1 (stereo not drawn),0.411
5,CN1CCN(CC2(O)CCCN(S(=O)(=O)c3cn[nH]c3)CC2)CC1 (stereo not drawn),29.6
6,CCCn1nc(C)c(CN(CCN(C)C)Cc2ccccn2)c1C,13.7
7,Cc1nc(CNC(=O)NCC(O)c2ccc(F)cc2)cs1 (stereo not drawn),33.8
8,CC(=O)N1CCC2(CCN(C(=O)c3ccc(Cl)c(C(F)(F)F)c3)CC2)C1,51.2
9,Cc1nc(C)c(C)c(N2CCC(O)(c3ccc(F)cc3)CC2)n1,25.5
10,Cc1ccc(NC2CCN(C(=O)c3c(C)nn(C)c3Cl)CC2)nn1,1.45
11,CN(C)C(=O)CN1CCn2cc(Cn3cccn3)nc2C1,38.5
12,c1ccc(N2CCC(NCCc3ccc(-n4cccn4)cc3)CC2)nc1,-15.3
13,CCCN1CCc2c(C(=O)N(C)Cc3ccccn3)nn(C)c2C1,55.6
14,CC(C)(C)C(=O)N1CCN(CCOc2cccc(C#N)c2)CC1,-18
15,Cc1nn(CCO)c(C)c1CNC1CCOc2ccccc21 (stereo not drawn),13
16,Cn1cc(CNCC2(O)CCCN(Cc3ccc(F)c(F)c3)C2=O)cn1 (stereo not drawn),-34
17,CNc1cc(C)nc(C2COCCN2CCc2ccccc2)n1 (stereo not drawn),-2.9
18,CCn1nnnc1-c1cccc(NC(N)=O)c1,8.18
19,COCC(=O)N1CCC(Cc2nccnc2-c2c(C)n[nH]c2C)C1 (stereo not drawn),17.4
20,CN1CCN(Cc2cnc3n2CCN(C(=O)c2ccncc2)C3)CC1,42.7
21,CCC(Nc1nc(C(C)C)nc2c1cnn2C)c1ccc(O)cc1 (stereo not drawn),15.5
22,COCCO[C@H]1CCN(C(=O)NC2CC2)[C@H]1Cc1cnn(C)c1,62.8

row,Structure (SMILES),INHIBITION [%]
1,CCO[C@@H]1CC[C@H]2[C@H]1OCCN2CC1CCOCC1,27.6
2,CC(=O)N[C@@H]1CN(Cc2ccccc2C#N)C[C@H]1c1ccc(C)cc1,41.3
3,Cc1cccc(CN2CCC3(CC(C(=O)NCC(C)C)=NO3)C2)c1 (stereo not drawn),76.2
4,CC(=O)N1CCC(N2CCOC(CC3CCCCC3)C2)CC1 (stereo not drawn),35.2
5,CC(C)c1ocnc1C(=O)N1CC(=O)Nc2cccnc21,37.1
6,Cc1nnc(N2CCCC3(CN(Cc4ccncc4)CCO3)C2)o1 (stereo not drawn),10.1
7,CN1CCN(C(=O)Cc2cccc(F)c2)Cc2cccnc21,-3.19
8,Cc1cnn(CCNCC(=O)NCCOc2ccccc2)c1,57.2
9,O=C1CC(NCc2cnc(-c3cccs3)nc2)CN1c1ccccc1 (stereo not drawn),8.92
10,Cc1ncn(CCNC(=O)Nc2ccccc2)c(=O)c1C,-10.6
11,CCN(Cc1ccc2c(c1)OCO2)S(=O)(=O)N(C)C(C)C,-4.16
12,CN(CCOc1cccc(CNC(=O)C2CC2)c1)C1CCOCC1,29.2
13,Fc1ccc(CN2CCCC2Cn2cncn2)c2ncccc12 (stereo not drawn),79.2
14,Cc1ccccc1OCC(O)CN1CCC(c2ccn[nH]2)CC1 (stereo not drawn),-17.6
15,O=C(CN1CCOC(Cn2cccn2)C1)Nc1cccnc1 (stereo not drawn),10.7
16,O=C(c1ccco1)N1CC[C@@H]2O[C@@H](COCC3CCOCC3)CC[C@@H]21,68.9
17,O=C1CO[C@H]2CN(C3CCOCC3)C[C@H]2N1Cc1ccncc1,22.2
18,FC(F)(F)C1CN(Cc2cnc3c(-c4ccccc4)cnn3c2)CCO1 (stereo not drawn),25.9
19,Cn1cc(-c2cc(C(F)(F)F)nn2CCC#N)cn1,20.1
20,O=C(CN(CC1CCC1)CC(F)(F)F)N1CCOCC1,22.6
21,Cc1nn(C)c(C)c1C1COCCN1C(=O)NC1CC1 (stereo not drawn),17.5
22,c1nc(N2CCCCC2Cn2cncn2)c2ccsc2n1 (stereo not drawn),45.8

row,Structure (SMILES),INHIBITION [%]
1,NC(=O)CN1CCCN(C(=O)CCOc2ccccc2Cl)CC1,29.7
2,CCN(c1ccc(C(=O)NCCCN2CCCC2)cc1)S(=O)(=O)CC,-7.11
3,N#Cc1cccc(NC(=O)N[C@H](CO)c2ccccc2)c1,18.5
4,CCOc1ncccc1NC(=O)NCC(O)c1ccc(OC)cc1 (stereo not drawn),44.1
5,Cn1cc(C2COC3(CCN(C(=O)c4cnccn4)CC3)C2)cn1 (stereo not drawn),39.2
6,COc1ccc(-n2cc3[nH]c(=O)n(C(C)C)n3c2=O)cc1,-12.5
7,CCC(C)(C)C(=O)Nc1ccc2ccn(CC(=O)NC)c2c1,-3.47
8,Cc1cc(CNc2cc(Cl)ccc2OCCS(C)(=O)=O)no1,48.1
9,Cc1cc(C)n(CC2CCCN2CC(=O)N(C)Cc2ccco2)n1 (stereo not drawn),4.71
10,CC(C)NC(=O)c1ccc2c(c1)nc1n2CCN(Cc2ccccc2)C1,33.3
11,COC(=O)CCNC(=O)c1nc(NS(=O)(=O)c2ccccc2)sc1C,32.2
12,Cc1cc(-c2ccccc2C(=O)O)nc(C2CCCN2S(C)(=O)=O)n1 (stereo not drawn),12.8
13,Cc1nccc(-c2cccc(NCC(=O)N3CCCC(C)C3)c2)n1 (stereo not drawn),53.9
14,CC(C)Nc1nc(-c2ccccc2)nc2c1CCN(C(=O)C1CC1)CC2,73.8
15,CCNC(=O)[C@@H]1C[C@@H](NC(=O)c2ccc(C)cc2O)CN1CCCSC,15.9
16,N#CC1COCCN1C(=O)c1ccc2[nH]cnc2c1 (stereo not drawn),-13.9
17,CCn1ccnc1C1CCN(Cc2cccc(Cl)c2)CC1,60.1
18,CN(C)C[C@@H]1CCC[C@@H]2CN(c3ncccn3)C[C@@H]21,16.1
19,CNc1nc(C(=O)NCC2CCOc3ccccc3C2)cs1 (stereo not drawn),53.3
20,N#Cc1ccc(OCCN2CCn3c(nnc3C3CC3)C2)cc1,11.2
21,O=C(CN1CCCc2cc(F)cc(F)c21)Nc1ccc(Br)cn1,-5.57
22,CCN1CCC(CC(=O)NCc2cc(C)nn2C)CC1,-6.59

row,Structure (SMILES),INHIBITION [%]
1,CN(C)c1ccc(CNC(=O)NCCc2cn3ccccc3n2)cn1,-10.6
2,CN(Cc1cnn(C)c1)C1CCN(c2cccc(-c3cscn3)c2)CC1,45.6
3,Cc1ccc(N2Cc3cnn(C)c3C(COCC3CC3)C2)nn1 (stereo not drawn),24.6
4,CC(C)(C)c1cnc(CN2CCC(CO)CC2)o1,39.7
5,CCn1c(-c2ccccc2)nn(CC(=O)NCCc2c[nH]cn2)c1=O,31.4
6,CCC(CO)N(Cc1ccncc1)Cc1c[nH]nc1-c1ccc(F)cc1 (stereo not drawn),57.6
7,c1cncc(OCc2noc3c2CN(Cc2ccoc2)CC3)c1,-3.95
8,CCCn1cc(-c2cc(C(=O)N(C)C)c3ccc(C)cc3n2)cn1,8.845
9,CNC(=O)[C@H]1C[C@@H]2CN(C(=O)c3ccncc3)C[C@@H]2N1S(C)(=O)=O,20.4
10,CS(=O)(=O)N1CCCC12CCCN(C(=O)c1ccnnc1)C2 (stereo not drawn),26.4
11,COCCN1CCC(NC(=O)Nc2cccc(F)c2)C1 (stereo not drawn),28.9
12,COc1ccccc1CN1CC[C@]2(C[C@@H](OC)CO2)C1,-79.4
13,Cc1csc(C2CCCCN2C(=O)c2cc(C(C)C)[nH]n2)n1 (stereo not drawn),70.8
14,COc1cc(C(F)(F)F)sc1C(=O)O,20.8
15,COc1ncccc1C(=O)N1CCC2(CC1)CC(OC)CO2 (stereo not drawn),25.8
16,CCc1nc(NC2CCCN(C(=O)C3CC3)C2)c2cnn(C)c2n1 (stereo not drawn),16
17,Cc1ccnc(NC(=O)C2CCN(CCCc3cn[nH]c3)CC2)c1,54.5
18,CC(C)c1nccn1CCC(=O)N1CCCCC1c1ccn[nH]1 (stereo not drawn),30.95
19,Cc1cc(C(F)(F)F)c2c(C3CCN(S(=O)(=O)N(C)C)CC3)noc2n1,60.8
20,CN(CC(=O)N1CC(C)(C)[C@@](C)(O)C1)Cc1ccncc1,59.1
